Reference: PubChem BioAssay (EPA / NIEHS)
Activity calls are given as the source filed them. The calls were made as follows: active = hit-call score of the fitted dose curve at least 0.9, where 1 is the maximum; inactive = score below 0.9.

Biological target: Myc proto-oncogene protein (Homo sapiens) (UniProt P01106)
Assay: ATG_Myc_CIS: Attagene CIS-FACTORIAL HepG2 Assay for human Myelocytomatosis (Myc) Proto-Oncogene Transcription Factor (AID 2282990)
Settings: HepG2, Attagene cis-reporter transcription factor activity; actives raise or lower the signal
Outline: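 Cells of the HepG2 human liver line bear multiple cis-driven reporter transcription units. Reporter mRNA after 24 h exposure is reverse-transcribed, amplified, labelled and resolved by capillary electrophoresis, with gain- or loss-of-signal fitting relative to DMSO.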

Sequence of Myc proto-oncogene protein (Homo sapiens) (P01106 whole entry, looked up): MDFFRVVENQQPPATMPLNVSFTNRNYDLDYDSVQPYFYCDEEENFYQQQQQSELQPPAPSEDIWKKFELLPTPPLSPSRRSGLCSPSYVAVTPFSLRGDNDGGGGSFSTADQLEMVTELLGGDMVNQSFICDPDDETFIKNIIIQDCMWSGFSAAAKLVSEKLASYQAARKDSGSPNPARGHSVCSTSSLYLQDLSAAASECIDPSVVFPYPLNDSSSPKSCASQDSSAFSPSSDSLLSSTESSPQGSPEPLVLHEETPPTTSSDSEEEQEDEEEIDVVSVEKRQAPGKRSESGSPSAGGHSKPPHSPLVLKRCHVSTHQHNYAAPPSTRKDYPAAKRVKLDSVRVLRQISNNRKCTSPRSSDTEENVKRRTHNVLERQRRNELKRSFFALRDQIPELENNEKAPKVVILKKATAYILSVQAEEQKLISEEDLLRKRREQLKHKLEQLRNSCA

Question: With `Clc1ccc(C(c2ccc(Cl)cc2)C(Cl)(Cl)Cl)cc1` as the compound, how does the outcome read?
Answer: inactive

Question: Which outcome does the source give for `Nc1ccc(Oc2ccc(N)cc2)cc1` here?
Answer: inactive

Question: Which outcome does the source give for `ClC1=C(Cl)[C@]2(Cl)[C@H]3[C@H]([C@@H]4C=C[C@H]3C4)[C@@]1(Cl)C2(Cl)Cl` here?
Answer: inactive

Question: Which outcome does the source give for `CCCCCOC(=O)c1ccccc1C(=O)OCCCCC` here?
Answer: inactive

Question: Which outcome does the source give for `CC(C)(C)C(O)(CCc1ccc(Cl)cc1)Cn1cncn1` (stereo unspecified) here?
Answer: inactive

Question: For `OCCOCCO`, which outcome is on record?
Answer: inactive

Question: For `Brc1ccc(Oc2ccccc2)cc1`, which outcome is on record?
Answer: inactive

Question: With `ClC1=C(Cl)C2(Cl)C3C(Cl)C=CC3C1(Cl)C2(Cl)Cl` (stereo unspecified) as the compound, how does the AC50 read?
Answer: 100 µM (active)

Question: For `CCC(C)c1ccc(O)cc1` (stereo unspecified), which outcome is on record?
Answer: inactive

Question: With `c1ccc2c(c1)oc1ccccc12` as the compound, how does the outcome read?
Answer: inactive

Question: For `CCC12COCN1COC2`, which outcome is on record?
Answer: inactive

Question: Which outcome does the source give for `c1ccc2c(c1)-c1cccc3cccc-2c13` here?
Answer: inactive

Question: With `Nc1ccc(Cl)cc1N` as the compound, how does the outcome read?
Answer: inactive

Question: With `O=C(Nc1ccccc1)c1ccccc1I` as the compound, how does the outcome read?
Answer: inactive

Question: With `CCOC(=O)[C@]1(c2ccccc2)Oc2ccccc2[C@@H]1N` as the compound, how does the AC50 read?
Answer: 24.5 µM (active)

Question: Which outcome does the source give for `CN(C)C(=O)Nc1ccc(Cl)cc1` here?
Answer: inactive

Question: Which outcome does the source give for `CCCCCCCCOC(=O)c1ccc(C(=O)OCCCCCCCC)c(C(=O)OCCCCCCCC)c1` here?
Answer: inactive

Question: For `CN(C)c1ccc(C(=O)c2ccc(N(C)C)cc2)cc1`, which outcome is on record?
Answer: inactive

Question: For `Clc1ccc(C(c2ccc(Cl)cc2)C(Cl)Cl)cc1`, which AC50 is on record?
Answer: 44.6 µM (active)

Question: For `Nc1ccc(Cc2ccc(N)cc2)cc1`, which outcome is on record?
Answer: inactive

Question: With `Cc1cccc(N)c1N` as the compound, how does the outcome read?
Answer: inactive

Question: Which outcome does the source give for `O=P(OCCCl)(OCCCl)OCCCl` here?
Answer: inactive

Question: For `O=Cc1ccco1`, which outcome is on record?
Answer: inactive

Question: For `c1ccc(NNc2ccccc2)cc1`, which outcome is on record?
Answer: inactive

Question: With `Oc1ccccc1Cl` as the compound, how does the outcome read?
Answer: inactive

Question: Which outcome does the source give for `CC(C)COC(=O)c1ccccc1C(=O)OCC(C)C` here?
Answer: inactive

Question: With `O=[N+]([O-])c1ccc(Oc2ccc(Cl)cc2Cl)cc1` as the compound, how does the outcome read?
Answer: inactive

Question: Which outcome does the source give for `N#CC(Br)Br` here?
Answer: inactive

Test system: not listed separately
Assay: ATG_NF_kB_CIS: Attagene CIS-FACTORIAL HepG2 Assay for human Nuclear Factor Kappa B (NF-kB) (AID 2282991)
Settings: HepG2 Attagene cis-factorial NF-kB reporter mRNA; actives raise or lower the signal
Outline: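 HepG2 cells transfected with cis-promoter-driven reporter units, so endogenous transcription factor activity is measured. Reporter mRNA quantified 24 h after dosing by RT-PCR and capillary electrophoresis, with bidirectional fitting against DMSO.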

Question: For `Brc1ccc(Oc2ccccc2)cc1`, which outcome is on record?
Answer: inactive

Question: For `c1ccc2c(c1)oc1ccccc12`, which outcome is on record?
Answer: inactive

Question: With `CCC12COCN1COC2` as the compound, how does the outcome read?
Answer: inactive

Question: Which outcome does the source give for `O=C(Nc1ccccc1)c1ccccc1I` here?
Answer: inactive

Question: For `CN(C)C(=O)Nc1ccc(Cl)cc1`, which outcome is on record?
Answer: inactive

Question: Which outcome does the source give for `Clc1ccc(C(c2ccc(Cl)cc2)C(Cl)Cl)cc1` here?
Answer: inactive

Question: For `O=Cc1ccco1`, which outcome is on record?
Answer: inactive

Question: Which outcome does the source give for `O=[N+]([O-])c1ccc(Oc2ccc(Cl)cc2Cl)cc1` here?
Answer: inactive

Question: Which outcome does the source give for `N#CC(Br)Br` here?
Answer: inactive

Test system: not listed separately
Assay: ATG_NRF2_ARE_CIS: Attagene CIS-FACTORIAL HepG2 Assay for human Nuclear Factor Erythroid 2 Related Factor 2 (NFR2) response to Antioxidant Response Elements (ARE) (AID 2282992);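 as to AC50: reporter mRNA level measured by RT-PCR and capillary electrophoresis fluorescence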
Settings: HepG2 Attagene ARE/NRF2 reporter, transcription factor activity; actives raise or lower the signal
Outline: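 Multiplexed reporter mRNA profiling in HepG2 after a 24 h chemical exposure. Curves fitted in both directions relative to DMSO negative control.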

Question: With `Clc1ccc(C(c2ccc(Cl)cc2)C(Cl)(Cl)Cl)cc1` as the compound, how does the AC50 read?
Answer: 36.4 µM (active)

Question: For `Nc1ccc(Oc2ccc(N)cc2)cc1`, which outcome is on record?
Answer: inactive

Question: For `ClC1=C(Cl)[C@]2(Cl)[C@H]3[C@H]([C@@H]4C=C[C@H]3C4)[C@@]1(Cl)C2(Cl)Cl`, which AC50 is on record?
Answer: 50.5 µM (active)

Question: For `CCCCCOC(=O)c1ccccc1C(=O)OCCCCC`, which AC50 is on record?
Answer: 56.4 µM (active)

Question: For `CC(C)(C)C(O)(CCc1ccc(Cl)cc1)Cn1cncn1` (stereo unspecified), which AC50 is on record?
Answer: 88.8 µM (active)

Question: Which outcome does the source give for `OCCOCCO` here?
Answer: inactive

Question: With `Brc1ccc(Oc2ccccc2)cc1` as the compound, how does the AC50 read?
Answer: 74 µM (active)

Question: Which outcome does the source give for `ClC1=C(Cl)C2(Cl)C3C(Cl)C=CC3C1(Cl)C2(Cl)Cl` (stereo unspecified) here?
Answer: inactive

Question: Which AC50 does the source give for `CCC(C)c1ccc(O)cc1` (stereo unspecified) here?
Answer: 67.3 µM (active)

Question: For `c1ccc2c(c1)oc1ccccc12`, which outcome is on record?
Answer: inactive

Question: For `CCC12COCN1COC2`, which outcome is on record?
Answer: inactive

Question: For `c1ccc2c(c1)-c1cccc3cccc-2c13`, which outcome is on record?
Answer: inactive

Question: Which AC50 does the source give for `Nc1ccc(Cl)cc1N` here?
Answer: 5.68 µM (active)

Question: With `O=C(Nc1ccccc1)c1ccccc1I` as the compound, how does the AC50 read?
Answer: 20.3 µM (active)

Question: Which AC50 does the source give for `CCOC(=O)[C@]1(c2ccccc2)Oc2ccccc2[C@@H]1N` here?
Answer: 34.7 µM (active)

Question: With `CN(C)C(=O)Nc1ccc(Cl)cc1` as the compound, how does the outcome read?
Answer: inactive

Question: With `CCCCCCCCOC(=O)c1ccc(C(=O)OCCCCCCCC)c(C(=O)OCCCCCCCC)c1` as the compound, how does the outcome read?
Answer: inactive

Question: Which outcome does the source give for `CN(C)c1ccc(C(=O)c2ccc(N(C)C)cc2)cc1` here?
Answer: inactive

Question: For `Clc1ccc(C(c2ccc(Cl)cc2)C(Cl)Cl)cc1`, which AC50 is on record?
Answer: 51.1 µM (active)

Question: With `Nc1ccc(Cc2ccc(N)cc2)cc1` as the compound, how does the outcome read?
Answer: inactive

Question: With `Cc1cccc(N)c1N` as the compound, how does the AC50 read?
Answer: 21.6 µM (active)

Question: Which outcome does the source give for `O=P(OCCCl)(OCCCl)OCCCl` here?
Answer: inactive

Question: With `O=Cc1ccco1` as the compound, how does the outcome read?
Answer: inactive

Question: For `c1ccc(NNc2ccccc2)cc1`, which AC50 is on record?
Answer: 27.8 µM (active)

Question: With `Oc1ccccc1Cl` as the compound, how does the AC50 read?
Answer: 52 µM (active)

Question: For `CC(C)COC(=O)c1ccccc1C(=O)OCC(C)C`, which AC50 is on record?
Answer: 36 µM (active)

Question: Which outcome does the source give for `O=[N+]([O-])c1ccc(Oc2ccc(Cl)cc2Cl)cc1` here?
Answer: inactive

Question: With `N#CC(Br)Br` as the compound, how does the AC50 read?
Answer: 74.8 µM (active)

Test system: not listed separately
Assay: ATG_Oct_MLP_CIS: Attagene CIS-FACTORIAL HepG2 Assay for human Octamer-Binding Transcription Factor (Oct) (AID 2282993)
Settings: HepG2 Attagene cis-factorial Oct reporter, mRNA; actives raise or lower the signal
Outline: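 HepG2 cells transiently transfected with cis-promoter-driven multiplexed reporter transcription units, dosed for 24 h. Reporter mRNA quantified by RT-PCR, fluorescent labelling, HpaI digestion and capillary electrophoresis; bidirectional fits versus DMSO baseline.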

Question: With `Nc1ccc(Oc2ccc(N)cc2)cc1` as the compound, how does the outcome read?
Answer: inactive

Question: Which AC50 does the source give for `CCCCCOC(=O)c1ccccc1C(=O)OCCCCC` here?
Answer: 161 µM (active)

Question: Which outcome does the source give for `CC(C)(C)C(O)(CCc1ccc(Cl)cc1)Cn1cncn1` (stereo unspecified) here?
Answer: inactive

Question: For `OCCOCCO`, which outcome is on record?
Answer: inactive

Question: Which AC50 does the source give for `Brc1ccc(Oc2ccccc2)cc1` here?
Answer: 177 µM (active)

Question: With `ClC1=C(Cl)C2(Cl)C3C(Cl)C=CC3C1(Cl)C2(Cl)Cl` (stereo unspecified) as the compound, how does the AC50 read?
Answer: 149 µM (active)

Question: With `CCC12COCN1COC2` as the compound, how does the outcome read?
Answer: inactive

Question: With `c1ccc2c(c1)-c1cccc3cccc-2c13` as the compound, how does the outcome read?
Answer: inactive

Question: With `Nc1ccc(Cl)cc1N` as the compound, how does the AC50 read?
Answer: 29.5 µM (active)

Question: For `O=C(Nc1ccccc1)c1ccccc1I`, which outcome is on record?
Answer: inactive

Question: Which outcome does the source give for `CCCCCCCCOC(=O)c1ccc(C(=O)OCCCCCCCC)c(C(=O)OCCCCCCCC)c1` here?
Answer: inactive

Question: For `CN(C)c1ccc(C(=O)c2ccc(N(C)C)cc2)cc1`, which outcome is on record?
Answer: inactive

Question: With `Cc1cccc(N)c1N` as the compound, how does the AC50 read?
Answer: 167 µM (active)

Question: Which outcome does the source give for `O=P(OCCCl)(OCCCl)OCCCl` here?
Answer: inactive

Question: For `O=Cc1ccco1`, which outcome is on record?
Answer: inactive

Question: With `N#CC(Br)Br` as the compound, how does the outcome read?
Answer: inactive
